Data from PubChem BioAssay AID1159580 (chemical genetic matrix, 2015).
In all, about 5,500 compounds went through this assay and about 2,000 (36%) were called active. Not shown: some 18% with an inconclusive outcome. Rule as the data show it: active = normalized growth mostly below about 0.91 (no sharp cut-off); inconclusive = no clear call, values can overlap the other calls; inactive = mostly above about 0.92. The list shows a part of the results.

Test: chemical genetic growth profiling, strain panel (AID 1159580);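 also: tested at 20 µM; growth read once vehicle control cultures reached saturation at 30 °C; 1 = growth at the plate median or of vehicle wells; lower values mean less growth of the strain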
Conditions: growth OD
[1] = S. cerevisiae deletion strains, locus YMR307W, strain GAS1, active compounds read low
[2] = S. cerevisiae deletion strains, locus YPL055C, strain LGE1, active compounds read low

Measured: normalized growth

COc1cc(C(=O)OCCCN2CCCN(CCCOC(=O)c3cc(OC)c(OC)c(OC)c3)CC2)cc(OC)c1OC
inactive: S. cerevisiae deletion strains, locus YAL040C, strain CLN3, active compounds read low 0.967 | S. cerevisiae deletion strains, locus YCL061C, strain MRC1 (second series), active compounds read low 1.01 | S. cerevisiae deletion strains, locus YDR150W, strain NUM1, active compounds read low 0.998 | S. cerevisiae deletion strains, locus YDR363W, strain ESC2, active compounds read low 1.03 | S. cerevisiae deletion strains, locus YER002W, strain NOP16, active compounds read low 1.03 | [1] 1.01 | S. cerevisiae deletion strains, locus YNL175C, strain NOP13, active compounds read low 1.01 | S. cerevisiae deletion strains, locus YNL197C, strain WHI3, active compounds read low 1 | S. cerevisiae deletion strains, locus YNL224C, strain SQS1, active compounds read low 1.01 | S. cerevisiae deletion strains, locus YOR083W, strain WHI5 (second series), active compounds read low 0.972 | [2] 1.02

COc1cc(C(=O)O)cc(OC)c1OC
inactive: S. cerevisiae deletion strains, locus YAL013W, strain DEP1, active compounds read low 1.02 | S. cerevisiae deletion strains, locus YBR021W, strain FUR4, active compounds read low 1.01 | S. cerevisiae deletion strains, locus YBR229C, strain ROT2, active compounds read low 1.01 | S. cerevisiae deletion strains, locus YCL029C, strain bik1, active compounds read low 1.04 | S. cerevisiae deletion strains, locus YDL035C, strain GPR1, active compounds read low 1.04 | S. cerevisiae deletion strains, locus YDL074C, strain BRE1, active compounds read low 1.05 | S. cerevisiae deletion strains, locus YDL101C, strain DUN1, active compounds read low 1.02 | S. cerevisiae deletion strains, locus YDL134C, strain PPH21, active compounds read low 1.01 | S. cerevisiae deletion strains, locus YDL185W, strain tfp1, active compounds read low 1.03 | S. cerevisiae deletion strains, locus YDL192W, strain arf1, active compounds read low 1.02 | S. cerevisiae deletion strains, locus YDR101C, strain arx1, active compounds read low 1.02 | S. cerevisiae deletion strains, locus YDR162C, strain NBP2, active compounds read low 1.02 | S. cerevisiae deletion strains, locus YDR318W, strain mcm21, active compounds read low 1.02 | S. cerevisiae deletion strains, locus YDR388W, active compounds read low 1.03 | S. cerevisiae deletion strains, locus YDR502C, strain sam2, active compounds read low 1.02 | S. cerevisiae deletion strains, locus YEL061C, strain CIN8, active compounds read low 1.01 | S. cerevisiae deletion strains, locus YER110C, active compounds read low 1.03 | S. cerevisiae deletion strains, locus YER155C, strain BEM2, active compounds read low 1.01 | S. cerevisiae deletion strains, locus YER167W, strain BCK2, active compounds read low 1.03 | S. cerevisiae deletion strains, locus YGL078C, strain dbp3, active compounds read low 1.03 | S. cerevisiae deletion strains, locus YGL086W, strain mad1, active compounds read low 1.03 | S. cerevisiae deletion strains, locus YGL248W, strain PDE1, active compounds read low 1.02 | S. cerevisiae deletion strains, locus YGR078C, strain PAC10, active compounds read low 1.03 | S. cerevisiae deletion strains, locus YGR135W, strain pre9, active compounds read low 1.02 | S. cerevisiae deletion strains, locus YGR252W, strain gcn5, active compounds read low 1.09 | S. cerevisiae deletion strains, locus YHR030C, strain SLT2, active compounds read low 1.02 | S. cerevisiae deletion strains, locus YHR079C, strain IRE1 (second series), active compounds read low 1.02 | S. cerevisiae deletion strains, locus YHR094C, strain hxt1, active compounds read low 1.02 | S. cerevisiae deletion strains, locus YHR129C, strain ARP1, active compounds read low 1.02 | S. cerevisiae deletion strains, locus YHR200W, strain rpn10, active compounds read low 1.02 | S. cerevisiae deletion strains, locus YIL066C, strain RNR3, active compounds read low 1.04 | S. cerevisiae deletion strains, locus YIL073C, strain SPO22, active compounds read low 1.09 | S. cerevisiae deletion strains, locus YIL125W, strain kgd1, active compounds read low 1.03 | S. cerevisiae deletion strains, locus YIR030C, strain dcg1, active compounds read low 1.02 | S. cerevisiae deletion strains, locus YJL095W, strain BCK1, active compounds read low 1.02 | S. cerevisiae deletion strains, locus YJL134W, strain LCB3, active compounds read low 1.02 | S. cerevisiae deletion strains, locus YJL168C, strain set2, active compounds read low 1.03 | S. cerevisiae deletion strains, locus YJL187C, strain SWE1 (second series), active compounds read low 1.03 | S. cerevisiae deletion strains, locus YJR043C, strain POL32, active compounds read low 1.03 | S. cerevisiae deletion strains, locus YJR075W, strain HOC1, active compounds read low 1.04 | S. cerevisiae deletion strains, locus YKL009W, strain mrt4, active compounds read low 1.08 | S. cerevisiae deletion strains, locus YKL068W, active compounds read low 1.04 | S. cerevisiae deletion strains, locus YKL085W, strain MDH1 (second series), active compounds read low 1.07 | S. cerevisiae deletion strains, locus YKL085W, strain MDH1, active compounds read low 1.07 | S. cerevisiae deletion strains, locus YKR001C, strain vps1, active compounds read low 1.02 | S. cerevisiae deletion strains, locus YLR039C, strain RIC1, active compounds read low 1.07 | S. cerevisiae deletion strains, locus YLR058C, strain SHM2, active compounds read low 1.02 | S. cerevisiae deletion strains, locus YLR102C, strain apc9, active compounds read low 1.02 | S. cerevisiae deletion strains, locus YLR262C, strain YPT6, active compounds read low 1.09 | S. cerevisiae deletion strains, locus YLR268W, strain sec22, active compounds read low 1.02 | S. cerevisiae deletion strains, locus YLR330W, strain CHS5, active compounds read low 1.02 | S. cerevisiae deletion strains, locus YLR342W, strain FKS1 (second series), active compounds read low 1.04 | S. cerevisiae deletion strains, locus YLR371W, strain rom2, active compounds read low 1.04 | S. cerevisiae deletion strains, locus YLR418C, strain cdc73, active compounds read low 1.04 | S. cerevisiae deletion strains, locus YML016C, strain PPZ1, active compounds read low 1.02 | S. cerevisiae deletion strains, locus YML032C, strain rad52, active compounds read low 1.03 | S. cerevisiae deletion strains, locus YML124C, strain tub3, active compounds read low 1.02 | S. cerevisiae deletion strains, locus YMR078C, strain ctf18, active compounds read low 1.06 | S. cerevisiae deletion strains, locus YMR223W, strain ubp8, active compounds read low 1.02 | S. cerevisiae deletion strains, locus YMR263W, strain SAP30, active compounds read low 1.02 | [1] 1.03 | S. cerevisiae deletion strains, locus YNL067W, strain RPL9B, active compounds read low 1.03 | S. cerevisiae deletion strains, locus YNL128W, strain TEP1, active compounds read low 1.03 | S. cerevisiae deletion strains, locus YNL153C, strain GIM3, active compounds read low 1.01 | S. cerevisiae deletion strains, locus YNL233W, strain BNI4, active compounds read low 1.03 | S. cerevisiae deletion strains, locus YNL250W, strain rad50, active compounds read low 1.03 | S. cerevisiae deletion strains, locus YNL271C, strain bni1, active compounds read low 1.02 | S. cerevisiae deletion strains, locus YNL298W, strain CLA4, active compounds read low 1.01 | S. cerevisiae deletion strains, locus YNL307C, strain MCK1, active compounds read low 1.05 | S. cerevisiae deletion strains, locus YNL322C, strain KRE1, active compounds read low 1.02 | S. cerevisiae deletion strains, locus YNR052C, strain pop2, active compounds read low 1.03 | S. cerevisiae deletion strains, locus YOL006C, strain TOP1, active compounds read low 1.2 | S. cerevisiae deletion strains, locus YOL012C, strain htz1 1.18 | S. cerevisiae deletion strains, locus YOL147C, strain pex11, active compounds read low 1.02 | S. cerevisiae deletion strains, locus YOR061W, strain CKA2, active compounds read low 1.02 | S. cerevisiae deletion strains, locus YOR069W, strain VPS5, active compounds read low 1.01 | S. cerevisiae deletion strains, locus YOR136W, strain idh2, active compounds read low 1.02 | S. cerevisiae deletion strains, locus YOR144C, strain elg1, active compounds read low 1 | S. cerevisiae deletion strains, locus YOR184W, strain ser1, active compounds read low 1.02 | S. cerevisiae deletion strains, locus YOR316C, strain cot1, active compounds read low 1.02 | [2] 1.05 | S. cerevisiae deletion strains, locus YPL241C, strain CIN2, active compounds read low 1.02 | S. cerevisiae deletion strains, locus YPR119W, strain clb2, active compounds read low 1.02 | S. cerevisiae deletion strains, locus YPR141C, strain kar3, active compounds read low 1.02 | S. cerevisiae deletion strains, locus YPR163C, strain tif3, active compounds read low 1.02 | S. cerevisiae deletion strains, locus YPR167C, strain met16, active compounds read low 1.03 | S. cerevisiae deletion strains, strain wtn01, active compounds read low 1.03 | S. cerevisiae strains, strain wild type, active compounds read low 1.02
